Test results taken from the OligoGym collection.

Molecular target: ZDHHC20
Assay: pooled miR-30 sensor sort-seq; sequence = guide strand
Settings: shRNA
Note: reference of the scale not given here.

Sequence | sensor-assay potency score (higher = more potent)
TTGGACAAGTAGAACTCTTTGG | -0.323
TAAAGTACTCTAAAACTGTTGC | 0.215
TTTTGCACGTGTATCTGTCAGT | -0.551
TTTCTTGTTGTCTTTCTTGGCT | -0.0932
TTGTTGTCTTTCTTGGCTGAAT | -1.21
TATAGATAGGTAAAGCTCTTGC | -0.117
TTATAAAGTACTCTAAAACTGT | -0.589

Molecular target: ZDHHC24
Assay: as above
Settings: shRNA

Sequence | sensor-assay potency score (higher = more potent)
TAGCAGTAAGCCCAGCCCTGGC | -1.6
TGAAGCAGCAGGCACAGGAAGG | -1.8
AGACACTCTGCCTGTGAGCAAC | -2.01
TCTGCCTGTGAGCAACATGAGC | -1.73
TCCCATGGAAGAGCAGCCCAGC | -1.99
CCTGTGAGCAACATGAGCCAGG | -2.43
TTGAGCAGCTGGAAGGCGGCCA | -0.092
TTGCCGAAGCCCACGCAGCGGC | -1.27
TAGTTGCCGAAGCCCACGCAGC | -1.53
TGAGCAACATGAGCCAGGGAAG | -1.75
TGCCAGAGACACTCTGCCTGTG | -0.683
TGTGAGCAACATGAGCCAGGGA | -0.189

Molecular target: ZDHHC4
Assay: as above
Settings: shRNA

Sequence | sensor-assay potency score (higher = more potent)
TTTGCTTTTGTTATAATGCCAG | -0.404
TACTGAATAAGAAAGACCGTGT | 0.745
TAAATCTGACATCACCACCAAG | -0.923
TACAGGACAAACAACAGGTAGC | -0.502
TAAACGGGAACTACAGCTCAAA | -0.745
ATACAGGACAAACAACAGGTAG | -1.34
TAGAAAGATCTCTTGAAGGTTG | 0.193
TTGGAAACATCACTTCATCAAA | -1.15
TTATACAGGAAAATATCTGTGC | 0.584
ATCTCTTGAAGGTTGCTCCGAA | -0.154
TTGCTTTTGTTATAATGCCAGG | -1.32
TACCACTCGTTAGTAGTCTGGT | -0.0383

Molecular target: ZDHHC6
Assay: as above
Settings: shRNA

Sequence | sensor-assay potency score (higher = more potent)
TCTTCTATTACTTTATAGCGAA | -0.958
AACTGTTCTATTGTTAAGCTGT | -0.493
TGAAATTCACACTTCCTCCAGT | -0.0351
TTCTTGTAGATTTTCAAACTTG | -0.053
TTGGTAACCACAACAGTTGTTG | -0.394
TTCTGCAGTGATGTGAACGTGG | 0.312
TTTTCTAGGGAACCAACCCCTT | -1.12
ATTTTGTCTCCATATAACCAGT | -1.42
TTTGTCTCCATATAACCAGTAT | -0.758
